# Compound activity deposited in PubChem BioAssay by The Scripps Research Institute Molecular Screening Center.
# CHO-K1 Ca PAM = counter-screen for M1 PAMs: effect in parental CHO-K1 cells; ATP EC20, Fluo-8 calcium fluorescence; 0% at ATP EC20, 100% at ATP max; activation, % at 3 µM; actives 0.02% (n = 360,000);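 active means activation above the run cutoff, the mean activation of all test compounds plus 3 SD, cut at about 40% in these data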;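 further: peak over basal fluorescence ratio in a 140 s read after ATP addition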
# CHRM1 antagonist = human CHRM1 antagonism; inhibition, % at 3 µM; CHO-K1 hM1, Fluo-8 calcium fluorescence, ACh EC80 antagonist; actives 1.3% (n = 360,000);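 active means percent inhibition above its own plate's cutoff, namely the mean of that plate's compound wells plus 3 SD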;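 further: peak over basal fluorescence ratio during 140 s after agonist addition; 0% = ACh EC80 plus DMSO and 100% = DMSO alone without agonist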
# Target sequence (P11229 whole entry, looked up): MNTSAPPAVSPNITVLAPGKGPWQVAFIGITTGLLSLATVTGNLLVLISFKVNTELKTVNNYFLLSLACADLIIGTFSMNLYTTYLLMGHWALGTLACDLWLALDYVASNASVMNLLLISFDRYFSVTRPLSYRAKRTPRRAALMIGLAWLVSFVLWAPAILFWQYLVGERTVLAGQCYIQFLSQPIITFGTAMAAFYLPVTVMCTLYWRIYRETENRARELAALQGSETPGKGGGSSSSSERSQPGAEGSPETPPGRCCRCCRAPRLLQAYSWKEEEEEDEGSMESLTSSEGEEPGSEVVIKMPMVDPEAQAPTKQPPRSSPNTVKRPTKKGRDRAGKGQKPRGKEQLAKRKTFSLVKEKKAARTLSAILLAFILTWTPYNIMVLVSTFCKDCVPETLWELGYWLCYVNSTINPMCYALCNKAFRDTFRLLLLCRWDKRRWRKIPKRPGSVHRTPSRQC
# CHRM1 agonist = human M1 muscarinic receptor agonism. actives 0.33% (n = 360,000). activation, % at 3 µM. CHO-K1 hM1, Fluo-8 calcium fluorescence, agonist mode; 0% DMSO, 100% acetylcholine EC100;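 active means activation above the run's mean compound activation plus 3 SD, cut at about 16% in these data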;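 further: peak over basal fluorescence ratio within a 140 s kinetic read after compound addition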
# CHO-K1 Ca antag = M1 antagonist counterscreen hit in parental CHO-K1 cells | ATP-induced calcium, Fluo-8 fluorescence | inhibition, % at 3 µM | actives 0.6% (n = 360,000) | AID 602250;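 active means inhibition above a per-plate cutoff, the plate's mean sample inhibition plus 3 SD, cut at about 24% in these data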;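 further: 0% = DMSO plus EC80 ATP and 100% = DMSO alone without ATP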
# M1 PAM = human CHRM1 positive allosteric modulation | P11229 | CHO-K1 hM1, Fluo-8 calcium fluorescence, ACh EC20; 0% = ACh EC20, 100% = maximal ACh | activation, % at 3 µM | actives 0.088% (n = 360,000) | AID 588819; in the data active means activation above about 19%, passing the limit was not always enough
# CHO-K1 Ca ag = counter-screen for M1 agonists: effect in parental CHO-K1 cells | Fluo-8 calcium fluorescence; scaled to maximal ATP response, vehicle zero | activation, % at 3 µM | actives 0.48% (n = 360,000); in the data active means activation above about 15%;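 further: untransfected CHO-K1 host cells lacking M1 receptor as counterscreen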
# The depositor's hits bear a star; . = not tested or not shown. The list is not random: actives were taken first. Their share in the collection is about 2.3%.
SMILES,CHO-K1 Ca PAM,CHRM1 antagonist,CHRM1 agonist,CHO-K1 Ca antag,M1 PAM,CHO-K1 Ca ag
O=C(O)C1CSC2(c3ccc(Br)cc3)CCC(=O)N12 (stereo not given),12.1,-0.3,-8.6,-3.7,9.2,-0.2
COc1cc(SC)ccc1C(=O)OCC(=O)NCCNC(=O)COC(=O)c1ccc(SC)cc1OC,-2.4,-2.9,-4.9,5.7,3.9,1.5
O=C(Nc1ccccc1)Nc1cccc(C(F)(F)F)c1,-11.2,18.1,4.9,30.0*,-22.6,10.7
CC(C)Cc1nc(NCCN2CCOCC2)c(C#N)c2c1COC(C)(C)C2,-0.4,-3.3,-5.8,-4.3,-1.1,-0.2
COc1ccc2c(c1)C(SCC(=O)NCCc1ccc(Cl)cc1)CC(C)(C)O2 (stereo not given),0.1,5.0,3.5,12.4,4.1,4.0
C=C1[C@@H](OC(C)=O)C=C[C@@]2(C)C=CC(=O)[C@@](C)(OC(C)=O)[C@@H]2[C@@H](OC(C)=O)[C@]2(O)[C@@H](C)C(=O)O[C@H]2[C@H]1Cl,-4.8,-1.6,-2.0,1.4,0.9,1.0
O=C(O)CCCN1C(=O)NC2NC(=O)NC21 (stereo not given),-6.8,5.0,-2.6,34.4*,-4.7,-0.2
C/C(=N\NC(=O)CSc1nc(C)cc(C)n1)c1cccc([N+](=O)[O-])c1,40.6*,-12.3,-8.2,-12.6,8.9,0.0
COc1ccccc1CNc1ncc(-c2ccccc2)n1C,11.8,22.6,-10.4,1.9,-20.4,0.8
CC(=O)Oc1c(C(=O)c2nnc(C)o2)c(=O)n(C)c2ccccc12,17.2,-5.4,-3.3,-9.2,5.8,0.7
CN(C)S(=O)(=O)c1cccc(C(=O)NCC(=O)NC2CCN(Cc3ccccc3)CC2)c1,-25.1,33.6*,-12.5,14.9,-16.1,-0.2
Nc1[nH]n2c(=O)cc(-c3ccccc3)nc2c1N=Nc1ccc(S(N)(=O)=O)cc1,-6.1,-0.1,-3.1,24.7*,11.8,-0.7
CCN(CC)c1ccc2cc(C(C)=O)c(=O)oc2c1,9.4,-23.2,13.3,-2.0,0.7,7.7
O=C(NCc1ccccc1Cl)c1ccc2c(=O)n(CCCN3CCCC3=O)c(=S)[nH]c2c1,-7.5,1.4,-1.9,30.3*,9.4,-0.7
CN(CCO)c1ccc2c(c1)OC[C@@H](Cc1ccccc1)NS2(=O)=O,5.8,.,.,-11.6,.,0.6
CC(C)c1ccc(-n2c(-c3ccccc3)c[n+]3c2CCc2ccccc2-3)cc1,1.2,25.6,-13.1,32.1*,-21.2,11.0
O=c1[nH]c(=S)[nH]c2nccnc12,-13.2,-2.9,-0.8,7.2,1.9,-0.2
CCOc1ccc(C(C)=O)cc1CSC(=N)N,3.9,-2.6,-13.7,5.8,8.4,-0.1
COc1cccc(CNc2nc3cc(-c4ccsc4)sc3c(=O)n2C)c1OC,7.5,2.9,1.7,2.4,-7.2,5.2
CC1=NN2C(=N)/C(=C\c3cc(C)n(-c4ccccc4)c3C)C(=O)N=C2S1,-8.7,0.0,-4.3,8.9,-0.1,-0.4
COc1ccccc1/C=C/C=N/n1c(-c2ccc(Cl)cc2)n[nH]c1=S,-16.4,-26.7,-0.4,53.4*,12.2,-1.3
COC1CCN(C(=O)c2ccc(OC3CCN(CCc4ccccc4)CC3)cc2)CC1,9.9,-6.1,-13.0,-4.1,8.2,0.4
CCCC(C)NC(=O)C1c2ccccc2Oc2ccccc21 (stereo not given),14.1,-13.3,-0.8,-2.0,14.0,-0.1
CCOC(=O)c1sc(NC(=O)CN2C(=O)NC3(CCCCCCC3)C2=O)c(C(=O)OCC)c1C,18.2,-32.9,-1.4,-17.5,2.3,1.8
CCOc1ccc(NC(=O)CN2C(=O)NC(C)(c3ccc(OC(F)F)cc3)C2=O)cc1 (stereo not given),-2.9,18.8,32.1*,8.6,3.3,18.9*
SMILES,CHO-K1 Ca PAM,CHRM1 antagonist,CHRM1 agonist,CHO-K1 Ca antag,M1 PAM,CHO-K1 Ca ag
COc1ccccc1-c1nnc(C2CCN(S(=O)(=O)c3ccccc3[N+](=O)[O-])CC2)o1,6.9,-3.8,4.8,-7.2,-1.1,6.4
COc1ccc(Cl)cc1NC(=O)CSc1nnc(C2CC2)n1C,-13.2,2.9,-5.9,-7.4,-0.1,1.1
Cc1ccccc1-c1nc(NCCN(C)C)nc2ccsc12,7.6,88.2*,-8.1,1.5,-29.1,1.4
CCOC(=O)C1CCN(C2CCN(Cc3nc(-c4ccccc4)no3)CC2)CC1,-1.7,-6.4,-12.7,4.7,0.0,1.5
CC1C(=O)N(Cc2cn(CCC3OCCCO3)nn2)CCS(=O)(=O)N1Cc1ccc(-c2ccc(Cl)c(Cl)c2)cc1 (stereo not given),-6.6,30.5*,1.1,7.6,-15.7,10.1
Cn1c(=O)c2c(nc(N3CCCCCC3)n2CC(=O)c2ccccc2)n(C)c1=O,19.9,-34.6,-1.1,-7.2,12.1,0.1
CC(C)(C)c1ccc(OCCNC(=O)Cc2ccc(F)cc2)cc1,-11.9,16.5,0.5,26.9*,-8.9,4.2
CCOc1cc(CN2CCC(CO)(Cc3cccc(C(F)(F)F)c3)CC2)ccc1OC,12.3,-3.3,-5.0,-6.5,0.7,3.1
CCc1ccc(NC(=O)COC(=O)c2nc3nc(C)cc(C)n3n2)cc1,14.5,-12.1,-1.3,-14.6,12.8,-0.3
OCCC1CN(Cc2nc(-c3ccc(F)cc3)cs2)CCN1CCc1ccccc1 (stereo not given),-8.4,11.9,-10.7,6.9,-15.5,2.7
COc1cccc(C(=O)NC2CCCc3c2cnn3-c2ccc(C)c(C)c2)c1OC (stereo not given),-12.0,7.8,-4.9,38.4*,-9.4,8.0
CCN(CC)c1ccc(/C=N/N2C(C)CCCC2C)c(O)c1 (stereo not given),25.1,8.6,-8.8,-14.7,-10.6,3.7
COC(=O)c1c(N)sc(C(C)=O)c1C,18.8,-0.2,16.4*,-12.4,19.7,0.0
Cc1cccc(N2CCN(C(=O)C3CCN(S(=O)(=O)c4cccc5nsnc45)CC3)CC2C)c1 (stereo not given),12.6,25.3*,4.0,0.1,-16.1,7.8
CC(C)C(O)(C#CCN1CCCCC1)C(C)C,12.0,64.1*,-13.7,-9.8,-26.8,0.9
O=C(CCC(=O)N1CCN(c2ccc(Cl)c(Cl)c2)CC1)c1ccccc1,-14.5,43.8*,0.0,13.8,-19.1,12.0
O=S(=O)(c1cccc2cccnc12)N1CCOCC1,11.6,-4.0,-2.9,-2.2,2.5,0.2
COc1cc(C(=O)NNC(=S)NC(=O)c2ccc(Cl)cc2)cc(OC)c1OC,-9.9,-0.1,32.8*,-0.7,-14.2,10.5
